Assay outcomes: PubChem BioAssay, several laboratories
Arbovirus anti = antivirals against arbovirus infection, primary screen, cell-based, full library, 10K replicate subset | arbovirus infection cell-based antiviral screen | inhibition, % at 10 µM | 0.37% of 200,000 active | AID 1251, 2008; in the data active = inhibition above about 30%
Measles CPE = compounds protecting cells from measles virus cytopathic effect, primary screen, measles RdRp inhibitor project, single point, MLSMR library, absorbance | Measles virus-infected cells, CPE protection | protection (pct of control), % at 4 µM | 1.5% of 140,000 active; in the data active = protection mostly above about 24%, no sharp cut-off; inactive = mostly below about 26%
ROMK primary = ROMK potassium channel modulators, primary screen, cell-based, thallium flux, MLSMR library; ATP-sensitive inward rectifier potassium channel 1 (Homo sapiens), P48048; Tet-inducible ROMK, thallium flux fluorescence; actives lie on both sides; B-score at 10 µM; 2% of 130,000 active; AID 1918, 2009;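 active = signal ratio slope over the read window, or its plate-corrected B-score, at least 3 SD from the plate mean, either direction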;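 note: B-score of the F/F0 ratio slope over 7 to 12 s after thallium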
Target sequence (P48048 whole entry, looked up): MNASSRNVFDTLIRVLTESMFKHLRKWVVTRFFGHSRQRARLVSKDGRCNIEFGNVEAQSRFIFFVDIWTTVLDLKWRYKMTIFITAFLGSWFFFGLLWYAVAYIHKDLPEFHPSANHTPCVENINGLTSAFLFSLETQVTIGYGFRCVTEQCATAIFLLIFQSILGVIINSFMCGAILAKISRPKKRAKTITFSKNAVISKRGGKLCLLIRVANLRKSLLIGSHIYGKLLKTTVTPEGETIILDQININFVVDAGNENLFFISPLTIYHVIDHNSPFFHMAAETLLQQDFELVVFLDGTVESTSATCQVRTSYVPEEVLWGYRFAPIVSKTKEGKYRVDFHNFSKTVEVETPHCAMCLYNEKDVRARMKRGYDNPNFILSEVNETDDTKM
KCC2 mod = KCC2 cotransporter modulators, thallium flux, primary screen, cell-based, HEK293 KCC2, FluoZin-2 fluorescence, MLSMR; KCC2 cells, thallium flux FluoZin-2 fluorescence; B-score of Tl+ flux slope (higher = more flux/activation; lower = inhibition) at 10 µM; 2.2% of 190,000 active; AID 1456, 2008;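 active = thallium flux slope and its plate-corrected score both differing from the plate sample mean at a set confidence after two filtering rounds, in either direction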;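 note: slope of fluorescence scaled to starting intensity during 10 to 20 s after thallium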
HSV augment = enhancers of HSV replication in host cells, fold increase, host cell viability; AID 1956, 2009; 0.005% of 220,000 active; maximum fold increase; HSV replication augmentation in cells; in the data active = maximum fold increase above about 1.5; inconclusive = no clear call, values can overlap the other calls; tested in PC3 cells
KCC2 sec1 = KCC2 modulators in sodium-free buffer, confirmation, cell-based, HEK293 KCC2, thallium flux, secondary assay. normalised thallium flux (F/F0 slope) at 10 µM. FluoZin2 fluorescence; active compounds read high. shares compounds with KCC2 mod. 15% of 3,700 active;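 active = thallium flux slope above the same plate's solvent-only control mean plus 3 SD; inconclusive = the two replicate wells disagree; inactive = no significant difference from solvent-only control wells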
KCC2 bumet counter = thallium flux persisting under bumetanide in KCC2 cells, confirmation, counter-screen for KCC2 modulator project, cell-based, HEK293 KCC2, FluoZin2, secondary assay 3. AID 1714, 2009. HEK293-KCC2 + bumetanide/ouabain; active compounds read high. shares compounds with KCC2 mod. 49% of 3,700 active. normalized thallium flux at 10 µM;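 active = thallium entry rate above the same plate's blocked-transporter control wells by more than 3 SD; inconclusive = the two repeat wells disagree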;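 note: raw slope of fluorescence over initial fluorescence between 10 and 20 s after thallium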
KCC2 sec2 = KCC2 modulators without ouabain present, confirmation, cell-based, HEK293 KCC2, thallium flux, FluoZin2, secondary assay 2. shares compounds with KCC2 mod. thallium flux FluoZin2 fluorescence; actives lie on both sides; F/F0 rise rate, 10–20 s post-thallium. normalized thallium flux at 10 µM. 23% of 3,700 active. AID 1715, 2009;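 active = thallium flux slope more than 3 SD above or below the plate's solvent-only control mean, mostly below; inconclusive = the two repeat wells disagreed; inactive = no significant shift from solvent-only controls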
HEK counter1 = thallium flux modulation in parental HEK cells, confirmation, counter-screen for KCC2 modulator project, cell-based, counterscreen 1. 46% of 3,700 active. thallium flux rate (normalised fluorescence) at 10 µM. HEK293 parental cells, thallium flux FluoZin2, ouabain; baseline-ratio fluorescence slope, 10–20 s after thallium. shares compounds with KCC2 mod;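 active = thallium flux rate significantly above the same plate's solvent-only control wells, beyond their mean plus 3 SD; inconclusive = the two replicate wells gave conflicting results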
KCC2 ouabain = KCC2 inhibitors and activators, ouabain retest, confirmation, HEK-KCC2 cells; shares compounds with KCC2 mod; AID 1717, 2009; 48% of 3,700 active; raw Tl+ flux slope (below DMSO = inhibition, above = activation) at 10 µM; HEK293-KCC2, thallium flux FluoZin2 fluorescence; bidirectional: low = inhibitor, high = activator;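 active = thallium flux slope beyond 3 SD from same-plate DMSO control mean in most replicates, usually higher, sometimes lower; inconclusive = repeat tests gave conflicting results; inactive = no significant difference from controls in most replicates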;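 note: slope of initial-normalized fluorescence between seconds 10 and 20 after thallium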
HEK counter2 = native HEK Tl+ uptake effects, second counter-screen – HEK cells, counterscreen 2, counter-screen for KCC2 modulator project, confirmation | 33% of 3,700 active | HEK293 parental, thallium flux FluoZin-2 fluorescence slope | AID 1718, 2009 | shares compounds with KCC2 mod | thallium flux slope at 10 µM;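 active = thallium flux slope above the same plate's solvent-control mean plus 3 SD in both duplicate wells; inconclusive = duplicate wells that disagreed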;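 note: run without ouabain in cells lacking the KCC2 cotransporter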
A number is an active result; i = inactive; ? = inconclusive; nt = not tested or not shown. The list is not random: actives were taken first. Their share in the collection is about 4%.

SMILES | Arbovirus anti | Measles CPE | ROMK primary | KCC2 mod | HSV augment | KCC2 sec1 | KCC2 bumet counter | KCC2 sec2 | HEK counter1 | KCC2 ouabain | HEK counter2
CC(=O)Nc1cc(C(=O)N2CCC3(CC2)OCCO3)ccc1S(=O)(=O)c1ccc(Cl)cc1 | i | i | i | -6.36 | i | i | i | i | i | i | i
COc1ccc2c(c1)c(C(=O)CN1CCC3(CC1)OCCO3)c(C)n2Cc1ccccc1 | i | i | nt | i | i | nt | nt | nt | nt | nt | nt
Cc1oc(-c2ccc(F)cc2F)nc1CN1C[C@@H]2C[C@@H](C1)c1cccc(=O)n1C2 | i | nt | i | i | i | nt | nt | nt | nt | nt | nt
O=C(c1cc2c(s1)-c1ccccc1OC2)N1CCC2(CC1)OCCO2 | i | i | i | -4.06 | nt | i | i | 0.026 | i | ? | i
CC(=O)Nc1cc(C(=O)N2CCC3(CC2)OCCO3)ccc1S(=O)(=O)c1ccc(C)cc1 | i | i | i | nt | i | nt | nt | nt | nt | nt | nt
C=CCn1c(O)c(C(C)=NCCN2CCN(C(=S)NC)CC2)c(=O)[nH]c1=O | nt | nt | nt | i | i | nt | nt | nt | nt | nt | nt
CCOC(=O)C1=C(N)OC2=C(C(=O)CCC2)C12C(=O)Nc1ccccc12 (stereo not drawn) | i | i | nt | i | i | nt | nt | nt | nt | nt | nt
CC(C)CCP(=O)(O)c1ccccc1 | i | i | i | 8.33 | i | i | i | i | i | i | i
C=CCN1C(=O)/C(=C/c2ccc(N3CCOCC3)o2)C(=O)NC1=S | i | i | nt | i | ? | nt | nt | nt | nt | nt | nt
O=C1NC(=O)N(c2ccccc2)C(=O)/C1=C/c1coc2ccc(O)cc2c1=O | nt | nt | nt | -4.81 | i | i | i | i | 0.00581 | 0.0138 | i
COC(=O)C1=C(c2cc3ccccc3s2)C[C@@H]2CC[C@H]1N2C(=O)N1CCCC1 | nt | nt | nt | nt | i | nt | nt | nt | nt | nt | nt
COc1cccc(NP(=O)(Oc2ccc(Cl)cc2)Oc2ccc(Cl)cc2)c1 | i | i | i | i | i | nt | nt | nt | nt | nt | nt
O=C(C1CCN(c2nc3ccc(Br)cc3s2)CC1)N1CCC2(CC1)OCCO2 | i | i | nt | -5.07 | i | i | i | 0.0272 | i | 0.0187 | i
O=C(COc1ccc(Cl)cc1)N1CCN(Cc2ccccc2)CC1 | i | i | i | nt | i | ? | i | i | i | 0.0254 | i
CCCC(=O)Nc1cc(C(=O)N2CCC3(CC2)OCCO3)ccc1S(=O)(=O)c1ccc(C)cc1 | i | i | nt | -5.15 | i | i | i | i | i | i | i
CCCC1(CCC)C(=O)NC(=Nc2ccccc2)NC1=O | i | i | nt | i | i | nt | nt | nt | nt | nt | nt
COc1cc(/C=C/C(=O)c2c(O)n(CCc3ccccc3)c(=O)[nH]c2=O)ccc1O | 46.2 | i | nt | -6.38 | i | ? | -0.00962 | i | 0.00126 | 0.00397 | ?
